Data on 12 molecules can be found in the supplement of paper PMC8540655.

Values without a mark were called inactive.

The first assay concerns Aedes aegypti larvae. The assay can be described thus: larval motility relative to same well at 0 h (fraction); higher = more motile (less active compound), active = 0.4 or less. Conditions: 10 µM; 2 h. As for the experimental part:
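MMV Pandemic Response Box compounds were tested at 10 µM (1% v/v DMSO) on Aedes aegypti larvae (18-24 h after hatching, about 10 per well, 96-well plates). Motility was quantified with INVAPP (200-frame movies) at 0, 2 and 24 h. Each well's motility was divided by its own 0 h score, and the median of 3 independent screens is reported.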
With `COc1cc(C(C)(C)CCCC(C)C)cc(OC)c1OC`, the larval motility is 1.11.

On to `COc1ccccc1CN[C@H]1C2CCN(CC2)[C@H]1C(c1ccccc1)c1ccccc1`, for which the larval motility was 0.829.

For the molecule `CN1C(=O)C(c2ccccc2)C(=O)N(c2ccccc2)c2cc(C(F)(F)F)ccc21` (centres undefined), the larval motility was 0.796.

`C[C@@]1(O)[C@H](O)[C@@H](CO)O[C@H]1n1ccc2c(N)ncnc21`: the larval motility is 0.65.

Consider `CCN1CCN(Cc2nc3ccc([N+](=O)[O-])cc3c(=O)n2-c2ccccc2F)CC1`, for which the larval motility was 0.54.

Consider `CC(C)Oc1cccc(NC(=O)c2ccccc2C(F)(F)F)c1`, for which the larval motility was 0.405.

Turning to `Nc1c(C(=O)NCc2ccco2)c2nc3ccccc3nc2n1CCN1CCCCC1`, the larval motility is 0.782.

As to `NC1(C(=O)O)CCP(=O)(O)CC1` (centres undefined), the larval motility is 0.238 (active).

In the case of `C[N+]1(C)CCCC(OC(=O)C(O)(c2ccccc2)c2ccccc2)C1` (centres undefined), the larval motility was 0.776.

Consider `O=C(NC12CC3CC(CC(C3)C1)C2)c1cc2ccccc2[nH]1`, for which the larval motility is 0.685.

Regarding `COC(=O)Nc1nc2ccccc2[nH]1`, the larval motility is 0.867.

For the molecule `CCCCc1ccc(C(=O)O)nc1`, the larval motility is 0.853.

Still in this assay, the particulars now being: 10 µM; 24 h.
In the case of `COc1cc(C(C)(C)CCCC(C)C)cc(OC)c1OC`, the larval motility was 1.04.

For the molecule `COc1ccccc1CN[C@H]1C2CCN(CC2)[C@H]1C(c1ccccc1)c1ccccc1`, the larval motility is 0.616.

As for `CN1C(=O)C(c2ccccc2)C(=O)N(c2ccccc2)c2cc(C(F)(F)F)ccc21` (centres undefined), the larval motility was 0.84.

In the case of `C[C@@]1(O)[C@H](O)[C@@H](CO)O[C@H]1n1ccc2c(N)ncnc21`, the larval motility is 0.788.

Turning to `CCN1CCN(Cc2nc3ccc([N+](=O)[O-])cc3c(=O)n2-c2ccccc2F)CC1`, the larval motility was 2.49.

Regarding `CC(C)Oc1cccc(NC(=O)c2ccccc2C(F)(F)F)c1`, the larval motility is 0.543.

For the molecule `Nc1c(C(=O)NCc2ccco2)c2nc3ccccc3nc2n1CCN1CCCCC1`, the larval motility was 0.543.

For `NC1(C(=O)O)CCP(=O)(O)CC1` (centres undefined), the larval motility is 1.44.

As for `C[N+]1(C)CCCC(OC(=O)C(O)(c2ccccc2)c2ccccc2)C1` (centres undefined), the larval motility is 0.656.

Consider `O=C(NC12CC3CC(CC(C3)C1)C2)c1cc2ccccc2[nH]1`, for which the larval motility is 1.27.

As for `COC(=O)Nc1nc2ccccc2[nH]1`, the larval motility was 0.986.

Regarding `CCCCc1ccc(C(=O)O)nc1`, the larval motility was 0.63.
